# High-throughput results (PubChem BioAssay)
# SKOV3 invasion – Primary qHTS assay for Inhibitors of ovarian cancer metastasis using an organotypic tumor microenvironment (TME) model; Potency, µM (top dose mostly 45.8 µM), without a hit: at the highest dose activity change, negative = inhibition, hits mostly inhibitors; 0.1% of 46,000 active; SKOV3ip1-GFP adhesion/invasion on 3D omental model, fluorescence;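 note: potency is the fitted concentration of half-maximal effect; plate controls were DMSO wells for no effect and tomatine positive control wells for full effect; nearly all actives have a fitted effect of over 65% in size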
#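 A 3D layer of primary human omental fibroblasts, mesothelial cells, fibronectin and collagen I, grown 48 hr, received SKOV3ip1-GFP cells in serum-free medium plus compounds at 0.36-46 umol/L. After 2 hr RT and 16 hr 37 C, fixed adherent GFP cells were counted; normalized to DMSO and tomatine.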
# mTORC1 inh – Acumen qHTS Assay for Inhibitors of the mTORC1 Signaling Pathway in MEF (Tsc2-/-, p53-/-) Cells: Sytravon; Tsc2-/- p53-/- MEF, phospho-rpS6 immunofluorescence/PI, 24 h; Potency, µM (top dose mostly 38.3 µM), without a hit: at the highest dose activity change, negative = inhibition, hits mostly inhibitors; 0.78% of 44,000 active; AID 493208, 2011;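 note: potency is the fitted concentration of half-maximal effect; plate controls were DMSO for no effect and rapamycin for full effect; nearly all actives have a fitted effect of over 50% in size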
#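 Cell-based qHTS: Tsc2-/- p53-/- MEF, 24 h cpd, 37 °C; fix/perm, anti-phospho-S6 Alexa-488 + PI; Acumen 488 nm scan; pS6/PI ratio, % positive cells; rapamycin 7.5 nM = inhibition ref; PI count = viability.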
# p53null 39C tox – qHTS Screen for Compounds that Selectively Target Cancer Cells with p53 Mutations: Cytotoxicity of p53 Null Cells at the Nonpermissive Temperature; Potency, µM (titrated, usually from 46.1 µM), inactives show at the top dose activity, negative = cell killing, hits mostly cytotoxic; 0.97% of 55,000 active; H1299 p53-null (neo) cells, 39C, ATPlite viability, 24 h;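 note: potency is the fitted concentration of half-maximal effect; 0% = DMSO only and -100% = full killing by 100 µM tamoxifen; nearly all actives have a fitted effect of over 50% in size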
#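 H1299 lung cancer cells, p53-null (H1299-neo) or expressing p53 A138V (H1299-p53A138V), were plated overnight at 37C, then exposed to compounds at up to 46 uM for 24 hr at 39C. Viability was read by ATP-based luminescence.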
# S16 viability – Cell viability qHTS assay in S16 Pmp22-F2sN cells; S16 Pmp22-F2sN Schwann cells viability, CellTiter-Glo, 24 h; AID 1508642, 2021; Potency, µM (series often up to 57.5 µM), for the others: top-dose activity change, negative = cytotoxicity, most hits filed as cytotoxic; 0.48% of 43,000 active; note: potency is the fitted concentration of half-maximal effect; % is set by controls: 0 for no effect and ±100 for the full control effect; nearly all actives have a fitted effect of over 65% in size
#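 CellTiter-Glo counter-screen, qHTS, 1536-well. Cells: S16(c9) Pmp22-F2sN, 500-1,000/well in DMEM + 10% FBS. Cpd 23 nL pin transfer, 24 h, 37C/5% CO2. Read: luminescence, CCD imager.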
# p53null 32C tox – qHTS Screen for Compounds that Selectively Target Cancer Cells with p53 Mutations: Cytotoxicity of p53 Null Cells at the Permissive Temperature | H1299-neo p53 null cells, ATP luminescence, 24 h, 32C | Potency, µM (titrated, usually from 46.1 µM), inactives show at the top dose activity change, negative = cytotoxicity, most hits filed as cytotoxic | 0.62% of 55,000 active;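 note: potency is the fitted concentration of half-maximal effect; 0% = DMSO only and -100% = full killing by 100 µM tamoxifen; nearly all actives have a fitted effect of over 55% in size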
#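 ATP-content luminescence in p53-null H1299-neo cells after 24 h compound exposure (up to 46 uM) at 32C permissive temperature; 0% and 100% killing set by DMSO and 100 uM tamoxifen; Hill-equation AC50.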
# PMP22 txn – Cell-based coincidence reporter assay to measure PMP22 gene transcription in S16 Pmp22-F2sN cells - Primary screen; 2% of 43,000 active; S16 Pmp22-F2sN Schwann cells (luciferase reporters placed in the Pmp22 gene), FLuc/NLuc coincidence luminescence, 24 h; Potency, µM (series often up to 57.5 µM), inactives show at the top dose activity change, negative = inhibition, hits mostly inhibitors; active = clear falling dose curves in both reporters; inconclusive = both reporters move, but less clearly or upward; inactive = either reporter flat; the % is the NLuc reporter signal; note: potency is the fitted concentration of half-maximal effect; % is set by controls: 0 for no effect and ±100 for the full control effect
#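 Schwann cells carrying the coincidence reporter were exposed to library compounds for 24 h at 37C, then lysed and read for FLuc and, after quenching, NLuc luminescence on a CCD imager.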
# NLuc saturating – Biochemical NLuc saturation counterscreen for small molecule modulators of PMP22 gene expression - Nano-Glo assay; shares compounds with PMP22 txn; Potency, µM (doses to about 57.5 µM), for the others: at the top dose activity change, negative = inhibition, hits mostly inhibitors; AID 1508638, 2021; 4% of 690 active; Secreted NLuc enzyme (filtered S16 cell medium), Nano-Glo luminescence; note: potency is the fitted concentration of half-maximal effect; % is set by controls: 0 for no effect and ±100 for the full control effect
# NLuc Km ctr – Biochemical coelenterazine-based NLuc counterscreen for small molecule modulators of PMP22 gene expression - Km assay; shares compounds with PMP22 txn; secreted NLuc enzyme, coelenterazine luminescence, Km conditions; Potency, µM (doses to about 57.5 µM), for inactives: at the top dose activity change, negative = inhibition, actives largely listed as inhibitors; 5% of 690 active; AID 1508639, 2021; note: potency is the fitted concentration of half-maximal effect; % is set by controls: 0 for no effect and ±100 for the full control effect
# FLuc counter – Biochemical FLuc counterscreen for small molecule modulators of PMP22 gene expression | purified P. pyralis FLuc, luminescence, 10 min | AID 1508640, 2021 | 690 tested, under 10 active | shares compounds with PMP22 txn | Potency, µM (series often up to 57.5 µM), for the others: at the highest dose activity, negative = inhibition, usual class: inhibitors; note: % of control where 0% means no effect
# Target sequence (P08659 whole entry, looked up): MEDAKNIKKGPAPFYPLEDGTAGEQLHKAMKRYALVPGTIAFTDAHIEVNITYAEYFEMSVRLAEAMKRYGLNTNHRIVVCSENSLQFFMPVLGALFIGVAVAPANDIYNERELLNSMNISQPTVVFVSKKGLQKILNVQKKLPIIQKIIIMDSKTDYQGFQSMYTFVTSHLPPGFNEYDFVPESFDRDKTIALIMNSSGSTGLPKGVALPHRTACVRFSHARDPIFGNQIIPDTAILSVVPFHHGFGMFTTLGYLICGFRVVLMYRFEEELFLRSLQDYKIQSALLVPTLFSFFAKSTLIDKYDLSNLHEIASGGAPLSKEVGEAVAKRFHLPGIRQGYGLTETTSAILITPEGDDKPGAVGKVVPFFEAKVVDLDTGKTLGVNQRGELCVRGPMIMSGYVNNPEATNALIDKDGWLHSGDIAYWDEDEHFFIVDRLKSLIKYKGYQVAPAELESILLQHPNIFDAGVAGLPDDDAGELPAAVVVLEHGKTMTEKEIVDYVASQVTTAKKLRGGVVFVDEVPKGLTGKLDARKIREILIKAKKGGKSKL
# S16 F2sN tox cnf – Cell viability qHTS assay in S16 Pmp22-F2sN cells - Confirmatory screen; S16 Schwann cells viability, CellTiter-Glo ATP luminescence, 24 h; AID 1508641, 2021; 7% of 690 active; shares compounds with PMP22 txn; Potency, µM (top dose mostly 57.5 µM), for inactives: top-dose activity change, negative = viability loss, hits mostly cytotoxic; note: potency is the fitted concentration of half-maximal effect; % is set by controls: 0 for no effect and ±100 for the full control effect
# PMP22 txn cnf – Cell-based coincidence reporter assay to measure PMP22 gene transcription in S16 Pmp22-F2sN cells - Confirmatory screen; AID 1508646, 2021; S16 Schwann cells Pmp22-F2sN, dual luciferase, 24 h; 22% of 690 active; Potency, µM (top dose mostly 57.5 µM), for the others: at the top dose activity change, negative = inhibition, actives largely listed as inhibitors; shares compounds with PMP22 txn; active = clear falling dose curves in both reporters; inconclusive = both reporters move, but less clearly or upward; inactive = either reporter flat; the % is the FLuc reporter signal; note: potency is the fitted concentration of half-maximal effect
# PMP22 prot conf – Cell-based HiBiT reporter assay to measure PMP22 protein expression in S16 Pmp22-HiBiT cells - Confirmatory screen | S16 Schwann cells Pmp22-HiBiT, luminescence, 48 h | 95 tested, under 10 active | shares compounds with PMP22 txn | Potency, µM (doses to about 27.9 µM), without a hit: at the highest dose activity change, negative = inhibition, hits mostly inhibitors
# Target sequence (P25094 whole entry, looked up): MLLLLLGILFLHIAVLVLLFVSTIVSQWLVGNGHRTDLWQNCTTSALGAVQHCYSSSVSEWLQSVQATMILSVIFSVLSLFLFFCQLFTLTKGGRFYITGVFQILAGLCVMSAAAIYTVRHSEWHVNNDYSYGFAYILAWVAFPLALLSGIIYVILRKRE
# * hit, by the source's call; i = inactive; ? = inconclusive; · = not tested or not shown; [ ] = another dose, or the depositor's remark. Rows were chosen to be rich in hits. Some 3.1% of all compounds tested hit in one or more screens of this group. Unless noted, calls come from the whole dose curve; as a rule, active = well fitted curve in the direction sought with a large enough effect; inconclusive = small, poorly fitted or top-dose-only effect, or another doubt; inactive = no such curve, though single readings can be large; an effect the other way counts as inactive or inconclusive.
SMILES,SKOV3 invasion,mTORC1 inh,p53null 39C tox,S16 viability,p53null 32C tox,PMP22 txn,NLuc saturating,NLuc Km ctr,FLuc counter,S16 F2sN tox cnf,PMP22 txn cnf,others
CCc1ccc2nc(N3CCN(C(=O)c4ccco4)CC3)sc2c1,-2%,-4%,-12%,0%,-29%,?,·,·,·,·,·,
CCC(=O)N1CCc2cc(Br)cc(S(=O)(=O)N3CCCC(C(=O)NCc4cccc(OC)c4)C3)c21 (stereo not given),11%,-3%,-14%,18%,5%,14µM*,-17%,5%,7%,-21%,-41%,
CC(C)(C)c1ccc(OCC(=O)NCC2(N3CCOCC3)CCCCC2)cc1,i,?,?,?,?,?,·,·,·,·,·,
Cc1oc(-c2cccc(Cl)c2)nc1CN1CCC(C(=O)NC(C)C)CC1,-5%,-6%,-19%,6%,0%,32%,·,·,·,·,·,
COC(=O)c1scc(-c2ccc(C)cc2)c1S(=O)(=O)N1CCN(c2ccc(OC)cc2)CC1,i,-5%,10%,4%,-1%,-8%,·,·,·,·,·,
COc1ccc(NC(=O)C2CCCN(c3nnc(C)c4c(C)n(-c5ccccc5)nc34)C2)cc1Cl (stereo not given),?,?,?,?,?,20µM*,-9%,-1%,28%,43µM*,?,
Cc1ncc(CO)c2c1Oc1nc(-c3ccc(Cl)cc3)nc(SCC(=O)N3CCCCC3)c1C2,2%,-2%,-23%,?,-1%,?,·,·,·,·,·,
O=S(=O)(c1cccc(Cl)c1)c1nnn2c1nc(NC1CCCCCC1)c1sccc12,5%,-12%,-1%,-6%,2%,10µM*,0%,-3%,8%,6%,?,
CCOc1cc2ncc(C#N)c(Nc3ccc(F)c(Cl)c3)c2cc1NC(=O)C=CCN(C)C,-2%,·,·,·,·,·,·,·,·,·,·,
COc1cc(OC)c(OC)cc1CN1CCc2nc(N3CCN(c4ccccc4F)CC3)ncc2C1,-1%,0%,3%,-10%,1%,?,-9%,3%,-2%,-1%,?,
CCOc1ccccc1C(=O)Nc1c(C(=O)Nc2ccc(F)cc2)oc2ccccc12,-10%,-17%,30%,20%,8%,4.1µM*,?,-7%,-7%,-3%,5.6µM*,
CCOC(=O)c1c(NC(=O)c2nc(S(C)(=O)=O)ncc2Cl)sc(C(C)=O)c1C,?,3.7µM*,23%,?,-9%,4.3µM*,?,?,-10%,14µM*,3.4µM*,PMP22 prot conf=?
CCOCCCNC(=O)NC(C)c1c(-n2cccc2)sc2c1CCN(CC)C2 (stereo not given),-3%,1%,12%,1%,3%,16µM*,-6%,0%,7%,-21%,14%,
O=S(=O)(c1ccc(-c2csc(=Nc3ccc(OC(F)(F)Cl)cc3)n2CCCO)cc1)N1CCCC1,?,?,22%,?,-5%[9.22 µM],15µM*,0%,-2%,-10%,22µM*,19µM*,
CCCNc1ncnc2onc(C)c12,1%,-3%,2%,?,-4%,0%,·,·,·,·,·,
CC(=O)Nc1ccc(NC(=O)c2nc(S(=O)(=O)Cc3ccc(F)cc3)ncc2Cl)cc1,3.2µM*,5.2µM*,-28%,3.5µM*,-11%,1.9µM*,·,·,·,·,·,
O=C(NCCSc1c[nH]c2ccccc12)c1ccccc1Cl,-2%,1%,-2%,?,1%,?,?,?,-12%,1%,-25%,
COc1ccc(NC(=O)c2ccco2)cc1NC(=O)c1ccc(OC(C)C)cc1,6%,-6%,-26%,-3%,0%,?,·,·,·,·,·,
COc1cc(F)c(F)c(Nc2ccc(I)cc2F)c1NS(=O)(=O)C1(C[C@H](O)CO)CC1,-7%,·,·,·,·,·,·,·,·,·,·,
COc1ccc(N(CC(=O)Nc2cc(Cl)ccc2C)S(=O)(=O)c2c(C)noc2C)cc1,-30%,-17%,46%,-5%,20%,14µM*,-8%,?,1%,-8%,?,PMP22 prot conf=?
